In the library only some 2.4% were active in any assay of this set; here they are far more common.
Cruzain noTriton = inhibitors of Trypanosoma cruzi cruzain without detergent; P25779; purified cruzain, Z-FR-AMC fluorescence, no detergent; Potency, µM, for inactives: max response, negative = inhibition, usual class: inhibitors; hit rate 2.3% among 200,000;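 also: plate controls were enzyme without inhibitor for no effect and buffer without enzyme for full effect; nearly all actives have a fitted effect of over 40% in size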
Target sequence (P25779 123-467 limits assumed): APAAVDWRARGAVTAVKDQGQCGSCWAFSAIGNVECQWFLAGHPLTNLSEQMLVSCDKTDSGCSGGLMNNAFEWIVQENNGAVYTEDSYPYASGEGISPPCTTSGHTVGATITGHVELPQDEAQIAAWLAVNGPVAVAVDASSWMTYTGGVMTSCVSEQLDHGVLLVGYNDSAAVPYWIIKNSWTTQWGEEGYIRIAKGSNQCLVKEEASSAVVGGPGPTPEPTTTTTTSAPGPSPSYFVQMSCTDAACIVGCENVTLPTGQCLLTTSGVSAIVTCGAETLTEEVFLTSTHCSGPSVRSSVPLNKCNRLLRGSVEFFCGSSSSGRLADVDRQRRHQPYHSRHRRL
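Purified cruzain at 1.5 nM, pre-incubated 15 min with compound at room temperature in 100 mM sodium acetate pH 5.5, 5 mM DTT, 0.00005% Triton X-100. Reaction started with 2 uM Z-FR-AMC; AMC fluorescence increase over 60 s gives rate.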
Cruzain inh Det = blocks cruzain activity in presence of Triton detergent; P25779; hit rate 0.43% among 200,000; purified cruzain, Z-FR-AMC fluorescence, 0.01% Triton; Potency, µM, for the others: max response, negative = inhibition, hits mostly inhibitors; AID 1478;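 also: plate controls were neutral wells for no effect and buffer without enzyme for full effect; nearly all actives have a fitted effect of over 40% in size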
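Read-out: AMC fluorescence (360 nm excitation, 450 nm emission), four reads over 2 min, first-to-third difference used. Conditions: cruzain 1.5 nM, Z-FR-AMC 2 uM, pH 5.5 acetate, 5 mM DTT, 0.01% Triton X-100.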
Papain counter = counter-screen for cruzain inhibitors: papain inhibition. hit rate 41% among 410. shares compounds with Cruzain inh Det. AID 2161. Potency, µM, for inactives: max response, negative = inhibition, actives largely listed as inhibitors. purified papain, Z-FR-AMC fluorescence cleavage;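 also: 0% = no-compound wells and -100% = no-enzyme wells; nearly all actives have a fitted effect of over 35% in size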
Target sequence (P00784 whole entry, looked up): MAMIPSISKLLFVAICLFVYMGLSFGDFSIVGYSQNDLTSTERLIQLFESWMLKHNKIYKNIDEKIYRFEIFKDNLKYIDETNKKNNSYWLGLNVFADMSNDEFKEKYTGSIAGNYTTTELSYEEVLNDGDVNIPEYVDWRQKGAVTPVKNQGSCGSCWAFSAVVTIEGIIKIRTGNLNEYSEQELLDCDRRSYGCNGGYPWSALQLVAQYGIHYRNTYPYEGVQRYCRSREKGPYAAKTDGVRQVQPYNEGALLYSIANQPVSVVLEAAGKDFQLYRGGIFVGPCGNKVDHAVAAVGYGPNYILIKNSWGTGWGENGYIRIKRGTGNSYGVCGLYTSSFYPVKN
Active calls of the source: *; u = inconclusive; x = not tested or not shown; ! = a repeat was not active. Calls follow the shape of the dose curve; as a rule, active = well fitted curve in the direction sought with a large enough effect; inconclusive = small, poorly fitted or top-dose-only effect, or another doubt; inactive = no such curve, though single readings can be large; an effect the other way counts as inactive or inconclusive. Potency is read from the fitted curve at half-maximal effect.

SMILES | Cruzain noTriton | Cruzain inh Det | others
CCCCCCNc1nc(NCc2ccco2)nc(OCC)n1 | -1% | -5%
COC(=O)c1cc(Br)ccc1-c1ccc(/C=N/n2nnnc2N)o1 | 13µM* | -9%
CC(/C=C/C(=O)NO)=C\[C@@H](C)C(=O)c1ccc(N(C)C)cc1 | -9% | -5%
O=C(CNC(=O)C1CCCCC1)Nc1ccccc1Cl | 4% | -2%
C#CCOCCOCCOCCNc1nc(N2CCN(C(=O)Cn3cc(CCCN=C(N)N)nn3)CC2)nc(N2CCN(C(=O)[C@H](C(C)C)n3cc(CCO)nn3)CC2)n1 | 6% | 0%
Cc1ccc(NS(=O)(=O)c2ccc3c(c2)CCCN3C(=O)C2CCC2)cc1Cl | -19% | -5%
Cc1cccc(-c2nc(CSc3nncn4c3cc3oc(C)cc34)c(C)o2)c1 | -1% | -1%
COc1ccc(C)cc1NC(=O)c1ccc2c(c1)N(Cc1cccc(Cl)c1)C(=O)c1ccccc1S2=O (stereo not given) | -2% | -1%
CN(C)c1nc(C#N)nc(N2CCOCC2)n1 | 3.2µM* | 4µM* | Papain counter=2.2µM*
COc1ccc(NC(=O)c2cc(Cl)ccc2Cl)c([N+](=O)[O-])c1 | -5% | -4%
CCOc1ccc(C(=O)Nc2ccccc2C(=O)OCc2cc(=O)n3nc(C4CC4)sc3n2)cc1 | -11% | 0%
CCc1ccc(OCCn2c(CCNC(=O)C3CCCCC3)nc3ccccc32)cc1 | x | x | Papain counter=-5%
NC(=O)C(OC(=O)CNC(=O)C1CCCCC1)c1ccccc1 (stereo not given) | x | x | Papain counter=13µM*
O=C(CSc1ccccc1)Nc1ccc(-c2nc3ccccc3[nH]2)cc1 | u | -16%
Cc1cccc2cc(CN(Cc3ccccc3)Cc3nnnn3Cc3ccccc3)c(=O)[nH]c12 | x | x | Papain counter=-7%
CN(C)CCC(=O)[C@@]1(O)CC[C@H]2[C@H]3CC=C4C[C@@H](O)CC[C@]4(C)[C@H]3CC[C@]21C | 5% | -3%
CCOc1cc(/C=N\Nc2ccc([N+](=O)[O-])cc2)ccc1OCC(=O)Nc1ccc(C)c(C)c1 | u | 5%
Cc1ccc(-c2cc(C(=O)OCC(=O)Nc3ncc(C(F)(F)F)cc3Cl)c3ccccc3n2)cc1 | u | -3%
N#Cc1nc(Nc2cccc(-c3ccccc3)c2)nc(NC2CCCC2)n1 | x | x | Papain counter=2.5µM*
Cc1ccc(C)c(SCC(=O)OCC(=O)Nc2ncc(C(F)(F)F)cc2Cl)c1 | 15% | u
COc1cc2c(cc1OC)C1C(=O)c3ccc4c(c3OC1CO2)C=CC(C)(C)O4 (stereo not given) | u | -1%
CCn1c(C(=O)NCc2ccc(C)cc2)cc2sc(Cl)cc21 | 0% | -5%
COc1cc(/C=C/c2ccc3cccc(OC)c3n2)c(OC(C)=O)c([N+](=O)[O-])c1 | u | -4%
Cc1ccc2[nH]c(=O)c(CN(CCCO)Cc3nnnn3Cc3ccco3)cc2c1 | x | x | Papain counter=-1%
CSCC[C@H](NC(=O)OCc1ccccc1)C(=O)O | -1% | -2%
SMILES | Cruzain noTriton | Cruzain inh Det | others
O=C(NCCc1nc2ccccc2n1CCOc1ccc2ccccc2c1)C1CCCCC1 | x | x | Papain counter=-5%
CCOC(=O)N1CCC(=C2c3ccc(Cl)cc3CCc3cccnc32)CC1 | u | -5% | Papain counter=-9%
COc1cc(-c2c(C#N)c(N)nc(SCc3ccncc3)c2C#N)cc(OC)c1OC | 0% | -1%
Cc1cccc(C2=NN(c3ccccc3)[C@@H](C(=O)N3CCOC3=O)[C@@H]2C)c1 | 1% | 0%
COCc1nnc(NC(=O)CCC2CCCCC2)s1 | -5% | 2%
N#Cc1nc(N2CCCCC2)nc(N2CCOCC2)n1 | 1µM* | 0.89µM* | Papain counter=1µM*
O=C(O)c1c(Sc2ccccc2)c2cc(Cl)ccc2n1Cc1ccc(Cl)cc1 | u | 28µM* | Papain counter=28µM*
COc1ccc(C(=O)NCCc2sc(-c3cccc(F)c3)nc2C)cc1 | -11% | -12%
CCN(c1ccccc1)c1nc(C#N)nc(N(CC)c2ccccc2)n1 | x | x | Papain counter=3.2µM*
COc1cc(C(=O)Nc2ccc(-c3cc(C(F)(F)F)nn3-c3ccccc3)cc2)cc(OC)c1OC | u | -6%
CCOC(=O)c1c(C)n(Cc2ccco2)c2ccc(OC)cc12 | 9% | -18%
CCn1nc(-c2ccc(C)cc2)nc2c(=O)n(C)c(=O)nc1-2 | x | x | Papain counter=-3%
N#Cc1nc(N2CCCC2)nc(N(c2ccccc2)c2ccccc2)n1 | x | x | Papain counter=2µM*
CCN(CC)c1nc(C#N)nc(N(CC)CC)n1 | 16µM* | 13µM* | Papain counter=5µM*
C/C(=N\NC(=O)CNc1cccc(C)c1)c1ccc(Br)s1 | -12% | -11%
CCN(CC)CCOc1ncnc2c1oc1ccccc12 | -1% | -1%
CCc1ccc(OCCCn2c(CCNC(=O)C3CCCCC3)nc3ccccc32)cc1 | x | x | Papain counter=16µM*
COc1cccc(C(=O)Nc2c(C(=O)N3CCN(c4ccc(F)cc4)CC3)oc3ccccc23)c1 | -24% | -4%
CCCN(CCC)c1nc(N)nc(C#N)n1 | x | x | Papain counter=2µM*
CCCCC/C=C\C/C=C\C[C@H](O)/C=C/C=C\CCCC(=O)O | -12% | 1%
CC(C)CCNC(=O)c1ccc2c(c1)N(Cc1ccccc1F)C(=O)c1ccccc1S2=O (stereo not given) | 4% | -3%
N#Cc1nc(N2CCCC2)nc(N2CCCC2)n1 | 5µM* | 7.9µM* | Papain counter=5.6µM*
Cc1ccc(CC(NC(=O)c2ccccc2)C(=O)N2CCCC2C(=O)O)cc1 (stereo not given) | 0% | 2%
COc1ccccc1OCC(=O)N(Cc1ccc(N(C)C)cc1)CC1CCCO1 (stereo not given) | -12% | -1%
CCOc1ccc(NS(=O)(=O)c2c(C)nc3sc(C)c(C)n3c2=O)cc1 | -10% | -4%
SMILES | Cruzain noTriton | Cruzain inh Det | others
Cc1cc(C)cc(OCCCn2c(CCNC(=O)C3CCCCC3)nc3ccccc32)c1 | 3% | 2µM* | Papain counter=25µM*
Cc1ccc2[nH]c(=O)c(CN(Cc3ccccc3)Cc3nnnn3Cc3ccccc3)cc2c1 | x | x | Papain counter=-8%
N#Cc1nc(Nc2ccc3ccccc3c2)nc(NC2CCCC2)n1 | x | x | Papain counter=2µM*
Cc1cc(C)cc(Nc2nc3c(S(=O)(=O)c4ccccc4)nnn3c3ccccc23)c1 | u | -6%
COC(=O)CS(=O)(=O)c1nnc([C@H](Cc2ccccc2)NC(=O)OC(C)(C)C)o1 | 10µM* | 7.1µM* | Papain counter=5.6µM*
Cc1ccc(NC(=O)N2CC3CCCN3c3ccccc32)cc1C (stereo not given) | u | -17%
CCCN1CCN(CCCNC(=O)c2ccc3c(c2)sc2nc(-c4ccc(C)cc4)cn23)CC1 | 1% | -2%
CCCCNC(=O)C(CC)n1c(SCc2cccc(F)c2)nc2ccncc21 (stereo not given) | x | x | Papain counter=-10%
CCCn1c(=N)c(C(=O)NCc2cccnc2)cc2c(=O)n3cc(C)ccc3nc21 | 23% | 2%
N#Cc1c(NC(=O)CSc2ncnc3c2cnn3-c2ccccc2Cl)sc2c1CCCC2 | 3.2µM* | 3% | Papain counter=10%
O=C(Nc1nc(-c2ccccc2)c(-c2ccccc2)s1)c1ccc(S(=O)(=O)N(CCCl)CCCl)cc1 | 4µM* | -2% | Papain counter=17%
O=S(=O)(c1ccccc1)N1CN2CN(C1)CN(S(=O)(=O)c1ccccc1)C2 | 5% | 3%
CC1CCCN(c2ccc(C(=O)OCC(=O)N3c4ccccc4Sc4ccccc43)cc2[N+](=O)[O-])C1 (stereo not given) | 4µM* | -3% | Papain counter=10%
O=C(Nc1ccccc1)c1ccc(-n2nncc2-c2ccccc2)cc1 | x | x | Papain counter=2%
N#C/C(=C\c1cn(Cc2ccccc2F)c2ccccc12)C(=O)NCc1ccco1 | -3% | -4%
CCC(=O)CC(c1ccccc1)c1c(O)c2ccccc2sc1=O (stereo not given) | -10% | -14%
CN(CC(=O)O)CC(=O)O | 4% | -3%
